We go through eight molecules from PubChem BioAssay (Tox21).

SMILES strings stand for the structures. Values without a mark were called inactive. Results filed as inconclusive are left out. The source made the active and inactive calls. Unless noted, the call rests on the fitted dose curve.

Test [1] in a line: Nuclear factor erythroid 2-related factor 2/antioxidant responsive element (Nrf2/ARE) small molecule agonists: qHTS cell viability counter screen in human keratinocytes (AID 1919968; active means well fitted curve in the direction sought with a large enough effect in the repeat runs; an effect the other way counts as inactive or inconclusive; further: nearly all actives have a fitted effect of over 55% in size; further: potency means the concentration at half of the fitted maximal effect). An outline of the steps: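 HaCaT ARE reporter line, 1,500 cells/well; 5 h settle, 37 C/5% CO2; cpd in DMSO pinned; 23 h exposure; CellTiter-Fluor, 1 h; fluorescence.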
(qHTS replaces the single test concentration by a dilution series.)

A short description of test [2]: Nuclear factor erythroid 2-related factor 2/antioxidant responsive element (Nrf2/ARE) small molecule agonists: luciferase reporter gene qHTS assay in human keratinocytes (AID 1919969; further: nearly all actives have a fitted effect of over 35% in size; further: potency means the concentration at half of the fitted maximal effect). (A reporter such as luciferase makes a cellular process visible.)
The target of test [3] is Gonadotropin-releasing hormone receptor (Homo sapiens) (UniProt P30968). Nature of the test: Human gonadotropin-releasing hormone receptor (GnRHR) small molecule agonists, calcium flux assay in GnRHR-HEK293 cells (AID 1920063). Further: nearly all actives have a fitted effect of over 35% in size. Summed up:
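GnRHR-HEK293, 1500 cells/well, 18 h 37 C/5% CO2; Ca dye 1 h 37 C; cpd pinned (DMSO), agonist mode; kinetic FL 480/540, 3 min, 1 s reads; 15 conc, n=3.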
For orientation: Calcium assays in cells follow changes in intracellular calcium, usually with a dye or a luminescent sensor.

The target of test [4] is KiSS-1 receptor (Homo sapiens) (UniProt Q969F8). Nature of the test: Human kisspeptin (KISS1R) small molecule agonists, calcium flux assay in KISS1R-HEK293 cells (AID 1920064; active means well fitted curve in the direction sought with a large enough effect in the repeat runs; an effect the other way counts as inactive or inconclusive). An outline of the steps:
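Stable human KISS1R HEK293 line; 18 h plating, 37 C/5% CO2; calcium dye 1 h 37 C; compound pin transfer; kinetic fluorescence Ex/Em 480/540, 3 min.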

A short description of test [5]: G protein-coupled receptor (GPCR) small molecule agonists, calcium flux assay: HEK293 wild type cell line counter screen (AID 1920065). Summed up:
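Kinetic fluorescence at Ex/Em 480/540, recorded every second over 3 min, served as the read-out after compound addition. Each compound was tested at 15 concentrations in triplicate on cells pre-loaded with calcium dye for 1 h.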

Test [6] is described as follows: p53 small molecule agonists, cell-based qHTS assay with human liver microsomes: qHTS cell viability counter screen (AID 1963579). Further: nearly all actives have a fitted effect of over 45% in size. Summed up:
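Metabolically activated exposure: compounds, human liver microsomes and NADPH (0.5 mg/mL final apiece) were added to p53RE-bla cells seeded 5 h earlier, left 16 h at 37 C, and then assessed for viability by CellTiter-Glo luminescence.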

Test [7] is described as follows: p53 small molecule agonists, cell-based qHTS assay: qHTS cell viability counter screen (AID 1963581). Further: nearly all actives have a fitted effect of over 45% in size. An outline of the steps: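 HCT-116 p53RE-bla cells, 4,000/well, plated 5 h before compound pin transfer; 16 h at 37 C; bla substrate 2 h RT; then CellTiter-Glo, 30 min RT, luminescence.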
A short description of test [8]: cAMP Responsive Elements (CRE) small molecule agonists, cell-based qHTS assay (AID 1963590). An outline of the steps: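 HEK 293T CRE-bla, 2,000 cells/well, 18 h preincubation 37 C/5% CO2; cpds (DMSO) pinned, 3 h; LiveBLAzer B/G FRET substrate, 2 h RT.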
Test [9] in a line: cAMP Responsive Elements (CRE) small molecule antagonists, cell-based qHTS assay (AID 1963591; active means well fitted inhibition curve with a large enough effect in the signal ratio in the repeat runs, not every such curve was filed as active; the % refers to the signal ratio). An outline of the steps:
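Beta-lactamase reporter read by FRET substrate (LiveBLAzer B/G) after 2 h at room temperature. CRE-bla HEK293T cells had received compound plus 0.25 uM (final) NKH477 for 3 h at 37 °C.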

For test [10], the target named is Beta-2 adrenergic receptor (Homo sapiens) (UniProt P07550). Nature of the test: Adrenergic beta2 receptor (ADRB2) small molecule antagonists, cell-based qHTS assay (AID 1963592). Further: nearly all actives have a fitted effect of over 50% in size. Further: potency means the concentration at half of the fitted maximal effect. Summed up:
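Cells (CHO, stable ADRB2 overexpression) incubated 18-20hr at 37C; compounds added from DMSO; agonist mix (1nM isoproterenol, 100uM IBMX, 25uM Ro-20-1724) added; 0.5hr RT; d2-cAMP and anti-cAMP-cryptate added; 1hr RT; 665/615 nm read.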

For test [11] the target is unchanged. Nature of the test: Adrenergic beta2 receptor (ADRB2) small molecule agonists, cell-based qHTS assay (AID 1963593).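 Further: CHO cells stably overexpressing human ADRB2.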 Summed up:
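CHO cells stably over-expressing ADRB2 were plated overnight at 37C, then dosed with compounds plus a stimulation mix containing 100uM IBMX and 25uM Ro-20-1724 for 0.5hr at room temperature. cAMP was measured by HTRF competition, 1hr.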

Test [12] addresses D(2) dopamine receptor (Homo sapiens) (UniProt P14416). Nature of the test: Dopamine D2 receptor (DRD2) small molecule agonists, cell-based qHTS assay (AID 1963594). Further: nearly all actives have a fitted effect of over 35% in size. An outline of the steps:
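HEK293 cells stably expressing human DRD2, pre-treated with PDE inhibitor Ro20-1724 (0.1 mM final) and compound 10 min at room temperature, then stimulated with NKH477 (200nM […]) for 30 min. cAMP read by HTRF (665/620 nm).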

The target is the same in test [13]. Nature of the test: Dopamine D2 receptor (DRD2) small molecule antagonists, cell-based qHTS assay (AID 1963595; active means well fitted inhibition curve with a large enough effect in the signal ratio in the repeat runs, with a control signal flat; the % refers to the signal ratio). Summed up: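 HTRF cAMP read-out at 665 and 620 nm emission (340 nm excitation). Antagonist mode: compounds were tested against 12 nM quinpirole in DRD2-HEK293 cells, with 200 nM NKH477 raising cAMP and 0.1 mM Ro20-1724 blocking its breakdown.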
Test [14] is described as follows: p53 small molecule agonists, cell-based qHTS assay with rat liver microsomes: qHTS cell viability counter screen (AID 1963580). Further: nearly all actives have a fitted effect of over 45% in size. Summed up: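 Viability is assessed in parallel with the p53 reporter read: HCT-116 p53RE-bla cells receive compounds plus rat microsomes and NADPH (0.5 mg/mL final apiece), incubate 16 h at 37 C, and then CellTiter-Glo luminescence is recorded.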

For test [15], the target named is 5-hydroxytryptamine receptor 2A (Homo sapiens) (UniProt P28223). Nature of the test: 5-hydroxytryptamine receptor 2A (HTR2A) small molecule antagonists, cell-based qHTS assay (AID 1963586). Further: nearly all actives have a fitted effect of over 45% in size. An outline of the steps: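 Antagonist-mode intracellular calcium assay: DOI (4 nM) added after 5 min compound pre-incubation at room temperature to dye-loaded HTR2A-CHO cells. Fluorescence followed for 3 min, sampled every second.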

Test [16] has the same target. Nature of the test: 5-hydroxytryptamine receptor 2A (HTR2A) small molecule agonists, cell-based qHTS assay (AID 1963587). Further: nearly all actives have a fitted effect of over 30% in size. An outline of the steps: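 CHO cells stably expressing human HTR2A, plated 18 h, loaded with calcium dye 1 h at 37 C. Agonist mode: compounds added and intracellular calcium fluorescence recorded kinetically for 2 min at 1 sec intervals.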
Test [17] deals with Muscarinic acetylcholine receptor M1 (Homo sapiens) (UniProt P11229). Nature of the test: Cholinergic receptor muscarinic 1 (CHRM1) small molecule antagonists, cell-based qHTS assay (AID 1963588). Further: nearly all actives have a fitted effect of over 40% in size. An outline of the steps:
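CHRM1-CHO calcium-flux assay, antagonist mode. Cells were seeded 18 h, dye-loaded 1 h at 37 C and given compound for 5 min at RT, then acetylcholine was added at 50nM. FDSS fluorescence was read 3 min; 15 concentrations, three runs.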

The target is the same in test [18]. Nature of the test: Cholinergic receptor muscarinic 1 (CHRM1) small molecule agonists, cell-based qHTS assay (AID 1963589). Further: nearly all actives have a fitted effect of over 35% in size. Further: potency means the concentration at half of the fitted maximal effect. An outline of the steps:
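Human M1 in stable CHO line; 18 h plating, 1 h dye load 37 C; cpd added (agonist mode); Ca2+ fluorescence kinetic read, 1 s intervals; 15 conc, 3 runs.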

Test [19] in a line: p53 small molecule agonists, cell-based qHTS assay (AID 1963582; active means well fitted activation curve with a large enough effect in the signal ratio in the repeat runs, not every such curve was filed as active; the % refers to the signal ratio). Summed up: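 Reporter line: p53RE-bla. Pre-incubation 5 h, 37 C, 5% CO2; compound (DMSO, pin tool) 16 h, 37 C; B/G FRET substrate 2 h RT; fluorescence intensity read.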

Chain of Muscarinic acetylcholine receptor M1 (Homo sapiens) (P11229 whole entry, looked up): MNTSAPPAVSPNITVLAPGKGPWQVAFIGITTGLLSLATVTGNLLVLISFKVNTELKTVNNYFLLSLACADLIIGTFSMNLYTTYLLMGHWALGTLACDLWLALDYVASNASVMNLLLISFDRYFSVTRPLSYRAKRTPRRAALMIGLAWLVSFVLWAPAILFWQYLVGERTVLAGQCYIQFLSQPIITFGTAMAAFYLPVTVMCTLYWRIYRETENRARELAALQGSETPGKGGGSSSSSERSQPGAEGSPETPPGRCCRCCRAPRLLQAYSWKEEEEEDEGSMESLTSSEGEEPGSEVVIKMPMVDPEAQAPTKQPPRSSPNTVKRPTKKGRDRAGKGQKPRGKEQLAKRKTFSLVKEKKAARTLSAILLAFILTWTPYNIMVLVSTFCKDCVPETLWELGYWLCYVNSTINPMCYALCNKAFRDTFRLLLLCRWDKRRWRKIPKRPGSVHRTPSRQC
Chain of Beta-2 adrenergic receptor (Homo sapiens) (P07550 whole entry, looked up): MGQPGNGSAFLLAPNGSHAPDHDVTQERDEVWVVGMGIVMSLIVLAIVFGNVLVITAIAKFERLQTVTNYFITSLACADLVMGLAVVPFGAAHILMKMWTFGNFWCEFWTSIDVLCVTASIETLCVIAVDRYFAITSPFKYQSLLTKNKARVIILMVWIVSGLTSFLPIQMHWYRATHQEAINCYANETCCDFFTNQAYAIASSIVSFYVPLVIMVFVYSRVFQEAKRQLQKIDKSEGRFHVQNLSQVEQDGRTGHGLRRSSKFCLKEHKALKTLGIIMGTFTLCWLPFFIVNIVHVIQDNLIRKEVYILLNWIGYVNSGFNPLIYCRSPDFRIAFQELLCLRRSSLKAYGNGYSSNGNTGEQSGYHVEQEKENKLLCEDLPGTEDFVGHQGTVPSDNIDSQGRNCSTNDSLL
Chain of 5-hydroxytryptamine receptor 2A (Homo sapiens) (P28223 whole entry, looked up): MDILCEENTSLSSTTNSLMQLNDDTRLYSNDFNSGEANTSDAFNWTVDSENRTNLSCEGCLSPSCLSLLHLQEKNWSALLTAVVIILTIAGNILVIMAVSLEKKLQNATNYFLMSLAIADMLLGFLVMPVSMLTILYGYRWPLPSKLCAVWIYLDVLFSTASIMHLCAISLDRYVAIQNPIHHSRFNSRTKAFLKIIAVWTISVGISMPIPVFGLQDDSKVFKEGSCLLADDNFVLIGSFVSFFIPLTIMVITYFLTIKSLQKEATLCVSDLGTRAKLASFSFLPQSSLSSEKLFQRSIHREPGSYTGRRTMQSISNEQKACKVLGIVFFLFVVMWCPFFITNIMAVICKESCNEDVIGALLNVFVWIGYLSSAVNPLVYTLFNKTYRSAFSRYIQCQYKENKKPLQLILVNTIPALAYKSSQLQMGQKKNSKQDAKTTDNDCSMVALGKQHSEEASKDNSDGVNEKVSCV
Chain of D(2) dopamine receptor (Homo sapiens) (P14416 whole entry, looked up): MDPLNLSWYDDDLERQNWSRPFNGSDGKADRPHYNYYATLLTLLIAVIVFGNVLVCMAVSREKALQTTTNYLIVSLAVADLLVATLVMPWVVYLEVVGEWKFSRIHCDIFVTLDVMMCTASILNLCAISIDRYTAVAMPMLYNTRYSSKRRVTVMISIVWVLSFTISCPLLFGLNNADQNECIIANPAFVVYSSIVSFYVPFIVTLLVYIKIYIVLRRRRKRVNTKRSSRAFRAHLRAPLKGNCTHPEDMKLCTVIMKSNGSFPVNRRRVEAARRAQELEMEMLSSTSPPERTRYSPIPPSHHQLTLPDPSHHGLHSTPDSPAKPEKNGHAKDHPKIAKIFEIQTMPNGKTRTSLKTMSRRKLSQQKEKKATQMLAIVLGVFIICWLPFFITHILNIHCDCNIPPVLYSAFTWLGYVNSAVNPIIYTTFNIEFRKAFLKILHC
Chain of KiSS-1 receptor (Homo sapiens) (Q969F8 whole entry, looked up): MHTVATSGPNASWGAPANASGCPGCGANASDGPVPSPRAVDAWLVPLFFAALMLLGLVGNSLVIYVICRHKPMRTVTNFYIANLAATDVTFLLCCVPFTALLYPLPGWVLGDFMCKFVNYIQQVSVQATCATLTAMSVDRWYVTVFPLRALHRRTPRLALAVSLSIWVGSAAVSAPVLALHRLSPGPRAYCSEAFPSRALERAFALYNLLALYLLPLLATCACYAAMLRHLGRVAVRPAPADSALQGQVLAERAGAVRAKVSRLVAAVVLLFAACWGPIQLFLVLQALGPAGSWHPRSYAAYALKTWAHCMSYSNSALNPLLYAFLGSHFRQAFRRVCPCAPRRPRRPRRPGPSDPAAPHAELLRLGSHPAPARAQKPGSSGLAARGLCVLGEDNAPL
Chain of Gonadotropin-releasing hormone receptor (Homo sapiens) (P30968 whole entry, looked up): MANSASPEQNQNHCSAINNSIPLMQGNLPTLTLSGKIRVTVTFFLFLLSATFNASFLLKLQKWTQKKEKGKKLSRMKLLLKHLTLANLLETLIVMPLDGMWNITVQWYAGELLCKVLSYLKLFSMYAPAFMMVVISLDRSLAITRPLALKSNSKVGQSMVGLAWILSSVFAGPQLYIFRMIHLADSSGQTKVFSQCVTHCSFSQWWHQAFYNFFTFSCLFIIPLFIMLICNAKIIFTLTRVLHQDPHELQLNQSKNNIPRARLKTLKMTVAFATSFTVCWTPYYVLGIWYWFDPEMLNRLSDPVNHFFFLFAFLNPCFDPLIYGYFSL

For the molecule `CN1CCC[C@@H]1c1cccnc1`, the Potency result in test [1], in test [2], in test [3], in test [4], in test [5] and in test [6] was “inactive” throughout. For the same molecule, the Potency entry in [7], in [8], in test [9], in test [10], in test [11] and in test [12] was “inactive” each time. Also, in [13], the Potency result was “inactive”.

As for `Nc1c[n+](N2CCOCC2)no1`, the Potency entry in test [1], in test [2], in test [3], in test [4], in test [5] and in [14] was “inactive” throughout. In addition, the Potency entry in [7], in [15], in [16], in test [17], in test [18] and in test [8] was “inactive” each time. Also, the Potency entry in test [9], in [11], in test [12] and in [13] was “inactive” throughout.

As to `COc1ccc(NC(=O)CC(C)=O)cc1`, the Potency entry in test [1], in test [2], in test [3], in test [4], in test [5] and in test [6] was “inactive” in each case. Also, the Potency entry in test [19], in test [15], in [16], in test [17], in test [18] and in [8] was “inactive” in each case. Also, the Potency result in [9], in test [10], in test [11], in [12] and in [13] was “inactive” in each case.

For `Clc1ccc(C(Cn2ccnc2)OCc2ccsc2Cl)c(Cl)c1` (stereo not given), the Potency in test [1] was 8.41 µM (active); in test [2], 10.6 µM (active); in [10] it was 29.8 µM (active). Moreover, the Potency entry in test [3], in [4], in test [5], in test [14], in [7] and in test [15] was “inactive” in each case. Also, the Potency result in test [16], in test [18], in [12] and in test [13] was “inactive” in each case.

Consider `Cc1onc(-c2ccccc2Cl)c1C(=O)N[C@@H]1C(=O)N2[C@@H]1SC(C)(C)[C@@H]2C(=O)O`, for which the Potency entry in test [1], in [2], in test [3], in test [4], in [5] and in [14] was “inactive” in each case. Besides, the Potency entry in [7], in test [9], in [10], in test [11], in test [12] and in test [13] was “inactive” in each case.

For `O=C(O)c1c(Cl)ccc(Cl)c1Cl`, the Potency entry in test [1], in [2], in test [3], in test [4], in [5] and in test [14] was “inactive” throughout. Besides, the Potency result in test [7], in test [15], in test [16], in test [17], in test [18] and in test [8] was “inactive” each time. Moreover, the Potency entry in test [9], in [10], in test [11], in test [12] and in [13] was “inactive” throughout.

For the molecule `O=C(c1ccccc1)c1ccc(O)cc1`, the Potency result in test [1], in test [2], in [3], in test [4], in test [5] and in test [14] was “inactive” throughout. Moreover, the Potency entry in test [7], in test [15], in [16], in test [17], in test [10] and in test [13] was “inactive” in each case.

As to `CCCCCCCCCCCCSCCOCCO`, the Potency entry in [1], in [2], in test [3], in [4], in test [5] and in test [6] was “inactive” throughout. For the same molecule, the Potency result in [15], in [16], in [8], in test [9], in [10] and in test [11] was “inactive” in each case. Also, the Potency entry in test [12] and in [13] was “inactive” in each case. Further, the Potency in test [18] is 0.0379 µM (active).
